# Compounds with a hit are over-represented: about 5.9% of the library has one in this group of screens.
# S2 tox = cell viability loss in ATXN counter-screen. S2 cells (HEK-293 line with an ATXN2-luciferase reporter) viability, CellTiter-Fluor protease fluorescence, 24 h. Potency, µM (top dose mostly 56.7 µM), usual class: cytotoxic. actives 0.49% (n = 400,000). AID 651635; further: nearly all actives have a fitted effect of over 40% in size
# TGFb SMAD3 inh = TGF-b pathway inhibition | HepG2 CAGA-GFP TGF-b/SMAD3 reporter, GFP fluorescence, 18 h; TGF-beta stimulated, 500 pg/mL final | actives 1.2% (n = 410,000) | Potency, µM (highest dose often 46.1 µM), actives largely listed as inhibitors; further: nearly all actives have a fitted effect of over 65% in size
#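 GFP signal (ex488/em500-530) from TGF-beta-stimulated HEPG2 CAGA-GFP cells, 500 pg/mL final, 18 h at 37 degrees C in DMEM plus 1% FBS, normalized to unstimulated and DMSO-stimulated controls.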
# HepG2 viability = kills HepG2 cells in TGF-b inhibitor counter-screen; HepG2 CAGA-GFP viability, ATP luminescence, 18 h; Potency, µM (doses to about 46.1 µM), usual class: cytotoxic; actives 0.76% (n = 410,000); AID 588856
#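 CellTiter-Glo luminescence gave cytotoxicity after 18 hours at 37 degrees C. The cells were HepG2 CAGA-GFP in 1% FBS DMEM, stimulated with 500 pg/mL TGF-beta after compound addition. %Activity was normalised to no-cell wells (complete cell-killing) and DMSO (no toxicity), and curves were fitted and classified.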
# KB-V1 MDR tox = KB-V1 MDR subline cytotoxicity. KB-V1 MDR cells viability, CellTiter-Glo, 72 h. Potency, µM (doses to about 46.1 µM), usual class: cytotoxic. AID 1347076. actives 3.4% (n = 400,000); further: nearly all actives have a fitted effect of over 60% in size
#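 Luminescent ATP read-out (CellTiter-Glo, 10 min) measures survival of drug-selected KB-V1 MDR cells after 72 h, 37 degrees C compound exposure. Medium: phenol-red-free DMEM, 10% FBS. Values from fitted concentration-response curves.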
# KB-3-1 cytotox = KB-3-1 parental cell cytotoxicity | Potency, µM (titrated, usually from 46.1 µM), most hits filed as cytotoxic | actives 1.4% (n = 400,000) | KB-3-1 viability, CellTiter-Glo ATP luminescence, 72 h | AID 1347075; further: nearly all actives have a fitted effect of over 60% in size
#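 Screening of KB-3-1 cells (DMEM, 10% FBS, phenol-red free) ran from lowest to highest compound concentration; after 72 h at 37 °C viability was read luminescently and curves fitted.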
# ATXN2 expr inh = reduces ATXN2 reporter expression in HEK-293 cells | AID 1745845 | Potency, µM (highest dose often 57 µM), hits mostly inhibitors | HEK-293 ATXN2-luciferase reporter, luminescence, 24 h | actives 0.72% (n = 360,000); further: nearly all actives have a fitted effect of over 55% in size
#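 ATXN2-luciferase reporter cells (luciferase flanked by upstream and downstream ATXN2 gene portions) were treated 24 h at 37 °C with compounds at up to 57 uM. SteadyGlo luminescence gave expression; GF-AFC fluorescence gave viability.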
# Hits are given with their value; i = inactive; ? = inconclusive; nt = not tested or not shown. The call rests on the fitted dose curve; in most records, active means well fitted curve in the direction sought with a large enough effect; inconclusive means small, poorly fitted or top-dose-only effect, or another doubt; inactive means no such curve, though single readings can be large; an effect the other way counts as inactive or inconclusive.
SMILES,S2 tox,TGFb SMAD3 inh,HepG2 viability,KB-V1 MDR tox,KB-3-1 cytotox,ATXN2 expr inh
CCC(COC(=O)Nc1cccc(C)c1C)NC(=O)OCC(C)C (centres undefined),i,i,i,9.2µM,i,i
COc1ccc2[nH]c3nc(SCc4nnc(-c5ccc(C)cc5)o4)nnc3c2c1,nt,i,i,?,?,20µM
Cc1cc(C)cc(OCCSc2nc3ccc(NC(=O)c4ccc5c(c4)OCO5)cc3s2)c1,i,i,i,i,i,i
Cc1nc2cc(NC(=O)[C@@H]3C[C@@H](Sc4ccccn4)CN3Cc3ccc4c(c3)OCCO4)ccc2s1,i,nt,nt,nt,nt,nt
COc1cccc(CNC(=O)CN(c2ccc(C(C)C)cc2)S(=O)(=O)c2c(C)n[nH]c2C)c1,?,16µM,i,i,i,?
COc1ccc2[nH]c(=O)c(CN(Cc3nnnn3Cc3ccco3)C3CCCCC3)cc2c1,i,i,i,i,?,?
Cc1csc2nc(O)c(C(=O)NC3CCCCC3)c(=O)n12,i,?,i,21µM,i,i
COc1ccc(-c2cc(C(=O)N3CCCCC3C)no2)cc1OC (centres undefined),nt,nt,i,nt,nt,nt
COc1ccccc1Nc1nc(C)nc(N)c1S(=O)(=O)c1ccccc1,i,i,i,i,i,i
CCCCOC(=O)C1=C(C)Nc2ncnn2C1c1ccc(OCC)c(OC)c1 (centres undefined),i,i,i,4.6µM,i,i
CCOC(=O)N1CCN(c2cc(N)c([N+](=O)[O-])cc2F)CC1,?,i,i,23.1µM,i,i
CC(C=CC=C(C)C=CC1=C(C)CCCC1(C)C)=CC=CC=C(C)C=CC=C(C)C=CC1=C(C)CCCC1(C)C,nt,nt,nt,nt,nt,i
COc1ccc(Nc2nc(=O)c3cc([N+](=O)[O-])ccc3s2)cc1,i,i,3.98µM,i,i,i
Cc1ncoc1C(=O)NCc1nc(-c2cccc(NC(=O)c3ccccn3)c2)oc1C,i,nt,nt,nt,nt,nt
COc1ccc2c(c1)CCc1c(C(=O)NCC(C)C)noc1-2,i,i,i,i,i,i
COc1ccc(NC(=O)CSc2ncc3c(n2)-c2ccccc2N(C)S3(=O)=O)cc1Cl,?,i,i,i,i,i
CCCN(CCC)C(=O)CCSCCC(=O)N(CCC)CCC,i,i,i,18.4µM,i,i
CCCN1C(=O)c2[nH]nc(-c3ccccc3O)c2C1c1cccc(OCc2ccccc2)c1 (centres undefined),nt,11.2µM,15.8µM,?,?,nt
COCc1c(C(=O)NC2CCCCC2)cnn1-c1nccc(-c2cc(C)sc2C)n1,i,nt,nt,nt,nt,nt
CCOc1ccc(NC(=O)CN(C)C(=O)c2ccccc2OCc2cccc(C)c2)cc1OCC,i,?,i,2.9µM,i,i
CC(C)C(NS(C)(=O)=O)c1nnc2n1CCN(Cc1ccnc3ccccc13)CC2 (centres undefined),i,nt,nt,nt,nt,nt
CC(=O)Oc1ccc(C(=O)Cc2ccc3ccccc3n2)c(O)c1C,i,i,i,i,i,i
O=c1nc(N/N=C/c2ccccn2)cn[nH]1,i,i,i,i,?,6.31µM
COc1ccc(NC(=O)CCNS(=O)(=O)c2cccc3nsnc23)cc1Cl,i,i,i,i,i,i
Cc1ccc(N=C2C(=O)Nc3ccccc32)c(C)c1,i,i,i,i,i,i
SMILES,S2 tox,TGFb SMAD3 inh,HepG2 viability,KB-V1 MDR tox,KB-3-1 cytotox,ATXN2 expr inh
CCc1ccccc1NC(=O)CN1CCCN(Cc2cc(C)ccc2C)S1(=O)=O,nt,17.8µM,i,i,i,nt
COc1ccccc1-n1c(-c2ccc(F)cc2)coc1=O,i,i,i,i,i,i
COc1ccc(NC(=O)CN(C)C(=O)c2csc3c2CCCC3)cc1,i,i,i,?,i,i
Cc1ccc2nc(SCC(=O)N3CCC4(CC3)CC4C(=O)Nc3ccc(F)c(F)c3)[nH]c2c1 (centres undefined),i,nt,nt,nt,nt,nt
COc1ccc(Cn2cnc3c(N)c(C)c(C)cc32)cc1,?,i,i,?,i,?
Cc1cccc(NC(=O)CSCC(=O)Nc2ccccc2N2CCCC2)c1,?,i,i,?,i,i
CCCC(=O)NC(c1ccc(N(C)C)cc1)c1ccc2cccnc2c1O (centres undefined),i,2.5µM,i,i,?,?
O=C(c1ccc(Br)cc1)C(CN1CCOCC1)c1ccccc1 (centres undefined),nt,11µM,i,?,?,27µM
COCCNc1nc2cc(-c3ccc(F)cc3)sc2c(=O)n1C,i,i,i,?,i,i
Cc1nn(Cc2ccccc2)c(=O)c2nn(-c3ccc(Cl)cc3)c(C)c12,i,i,i,8.2µM,i,i
O=C(Cn1cnc2c(cnn2-c2ccc(F)cc2)c1=O)N1CCCc2ccccc21,i,?,i,2.9µM,?,i
O=C1OCCN1C(=O)[C@H]1[C@H](c2ccc(Cl)cc2)C(c2ccc(F)cc2)=NN1c1ccc(Br)cc1,nt,i,i,i,i,i
O=S(=O)(c1ccc(NCCOc2ccccc2)nc1)N1CCCC1,i,i,i,21µM,i,i
CC1(C)Cc2c(C#N)c(N3CCN(C(=O)c4ccccc4)CC3)nc(Cc3ccccc3)c2CO1,i,i,i,18µM,?,i
CC(=O)Nc1ccc(OCCCN2CCC(C(O)(c3ccccc3)c3ccccc3)CC2)cc1,?,nt,nt,i,i,i
O=S(=O)(c1ccc(F)cc1)N(CC(O)Cn1c2ccccc2c2ccccc21)c1ccccc1 (centres undefined),nt,?,i,i,i,?
CC(=O)N1CCN(S(=O)(=O)c2cccc(C(=O)OCc3cccc(F)c3)c2)CC1,i,i,i,18µM,i,i
Cc1cc2c3c(c1)C(C)(c1ccccc1)CC(C)(C)N3C(=O)C21C(C#N)=C(N)OC2=C1C(=O)CC(C)(C)C2 (centres undefined),?,?,i,21µM,?,?
CCCN1C(=O)/C(=N\OCC(=O)NC23CC4CC(CC(C4)C2)C3)c2ccccc21,i,i,i,16µM,i,i
CCc1ccc(NC(=O)c2cc(=O)c3ccc(C)c(C)c3o2)cc1,i,i,i,5.8µM,i,i
O=C(CC(C(=O)N1CCc2ccccc21)n1ccnc1)N1CCc2ccccc2C1 (centres undefined),i,?,i,8.2µM,i,i
COC(=O)C1CCN(Cc2ccc3c(c2)CN(C(=O)c2sc(C)nc2C)CCO3)CC1,i,nt,nt,nt,nt,nt

# Screening results: PubChem BioAssay, National Center for Advancing Translational Sciences (NCATS)
